Shown are actives, neighbours in structure and some others; about 2.3% of the full set was active somewhere.
A549 tox-1: Nrf2 qHTS screen for inhibitors: counterscreen for cytotoxicity; A549 ARE-Fluc cells, CellTiter-Fluor viability, 18-24 h; Potency, µM (doses to about 46 µM), inactives show top-dose activity change, negative = cytotoxicity, usual class: inhibitors; 390,000 tested, 0.16% active; note: potency is the fitted concentration of half-maximal effect; % is set by controls: 0 for no effect and ±100 for the full control effect
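A549 ARE_Fluc cells in 5% FBS OPTI-MEM were exposed to compounds in concentration-response for 18-24 h at 37 deg C. Viability was read by CellTiter-Fluor fluorescence (Ex 405/Em 525) after 30 min, before the luciferase read.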
miR-21 act: qHTS Assay for Modulators of miRNAs and/orActivators of miR-21; Potency, µM (doses to about 38.3 µM), for the others: top-dose activity change, positive = activation, most hits filed as activators; 340,000 tested, under 10 active; AID 2288, 2010; HeLa miR-21 FLuc reporter, luciferase, 48 h;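 note: % of control where 0% means no effect; miR-21 action dims this reporter so a rising signal means less miR-21 action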
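HeLa cells stably expressing CMV-driven firefly luciferase with a downstream miR-21 binding sequence, endogenously expressing miR-21, were treated with titrations (up to about 40uM final) for 48 hours at 37 degree Celsius. Luciferase luminescence was read after lysis.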
Mito fusion yeast: qHTS Assay for Small Molecule Inhibitors of Mitochondrial Division or Activators of Mitochondrial Fusion | S. cerevisiae fusion-defective mutant growth rescue, CellTiterGlo 48 h | Potency, µM (doses to about 46.1 µM), for inactives: at the top dose growth rescue (activation), actives largely listed as activators | 320,000 tested, 0.23% active | AID 485298, 2010; note: potency is the fitted concentration of half-maximal effect; % of control where 0% means no effect; nearly all actives have a fitted effect of over 45% in size
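Luminescent cell viability in 1536-well qHTS format served as the measure of rescued growth in ts fusion-mutant S. cerevisiae cultured on non-fermentable YPEG for 48 hours at 37C.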
Nrf2 ARE act: qHTS of Nrf2 Activators; AREc32 ARE-luciferase reporter (MCF7-derived line), luminescence, 24 h; Potency, µM (doses to about 46.1 µM), for inactives: top-dose activation, usual class: activators; 410,000 tested, 0.31% active; note: potency is the fitted concentration of half-maximal effect; % of control where 0% means no effect; nearly all actives have a fitted effect of over 65% in size
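ARE activation measured as luciferase luminescence (Steady-Glo, 30 min RT) in AREc32_Fluc cells after 24 hr compound exposure at 37 deg C, 5% CO2; cells seeded overnight at 1000/well in OPTI-MEM, 5% FBS.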
Nrf2 block: Nrf2 qHTS screen for inhibitors. 360,000 tested, 2.1% active. A549 ARE-Fluc reporter, luciferase luminescence, 18-24 h. Potency, µM (highest dose often 46 µM), without a hit: at the highest dose activity change, negative = inhibition, actives largely listed as inhibitors; note: potency is the fitted concentration of half-maximal effect; % is set by controls: 0 for no effect and ±100 for the full control effect; nearly all actives have a fitted effect of over 60% in size
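A549 ARE_Fluc cells, 5000/well, 5% FBS OPTI-MEM; compounds in dose-response, 18-24 h at 37 °C/5% CO2; CellTiter-Fluor viability read (Ex 405/Em 525), then BugLite luciferase luminescence = Nrf2 activity.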
FLuc enzyme inh: Nrf2 qHTS screen for inhibitors: Purified Fluc Biochemical Counterscreen for Hit Validation. Potency, µM (titrated, usually from 57.5 µM), inactives show top-dose activity change, negative = inhibition, usual class: inhibitors. shares compounds with Nrf2 block. purified firefly luciferase, luminescence inhibition. 1,400 tested, 4% active. AID 720522, 2013; note: potency is the fitted concentration of half-maximal effect; % is set by controls: 0 for no effect and ±100 for the full control effect; nearly all actives have a fitted effect of over 65% in size
Target sequence (P08659 whole entry, looked up): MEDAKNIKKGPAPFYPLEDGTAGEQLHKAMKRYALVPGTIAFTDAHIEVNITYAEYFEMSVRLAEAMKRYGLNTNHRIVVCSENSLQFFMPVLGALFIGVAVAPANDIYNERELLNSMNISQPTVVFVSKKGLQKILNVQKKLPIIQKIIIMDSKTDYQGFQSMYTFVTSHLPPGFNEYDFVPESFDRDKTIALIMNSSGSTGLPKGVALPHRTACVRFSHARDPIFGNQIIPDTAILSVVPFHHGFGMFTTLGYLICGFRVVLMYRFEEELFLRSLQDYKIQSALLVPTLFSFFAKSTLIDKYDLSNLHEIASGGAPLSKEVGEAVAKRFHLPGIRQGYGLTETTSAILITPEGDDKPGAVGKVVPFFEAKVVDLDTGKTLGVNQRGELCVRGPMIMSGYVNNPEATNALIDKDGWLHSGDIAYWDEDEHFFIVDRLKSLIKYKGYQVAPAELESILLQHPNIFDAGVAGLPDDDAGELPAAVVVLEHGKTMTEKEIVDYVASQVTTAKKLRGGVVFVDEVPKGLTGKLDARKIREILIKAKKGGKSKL
A549 tox-2: Nrf2 qHTS screen for inhibitors: A549 ARE-Fluc Cytotoxicity Counterscreen for Hit Validation; 1,400 tested, 2% active; shares compounds with Nrf2 block; Potency, µM (top dose mostly 46.1 µM), for the others: at the highest dose activity change, negative = cytotoxicity, most hits filed as inhibitors; A549 ARE-Fluc cells, cytotoxicity counterscreen;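 note: potency is the fitted concentration of half-maximal effect; cells exposed to compounds for 18 to 24 hours; % is set by controls: 0 for no effect and ±100 for the full control effect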
ARE-Fluc inh: Nrf2 qHTS screen for inhibitors: Nrf2 A549 ARE-Fluc Confirmation Assay for Hit Validation; AID 720524, 2013; shares compounds with Nrf2 block; Potency, µM (titrated, usually from 46.1 µM), for inactives: at the highest dose activity change, negative = inhibition, most hits filed as inhibitors; 1,400 tested, 74% active; A549 ARE-firefly luciferase reporter, luminescence; note: potency is the fitted concentration of half-maximal effect; % is set by controls: 0 for no effect and ±100 for the full control effect; nearly all actives have a fitted effect of over 65% in size
Starred values were filed as active, the others as inactive; ? = inconclusive; . = no result shown. Calls come from the whole dose curve; as a rule, active = well fitted curve in the direction sought with a large enough effect; inconclusive = small, poorly fitted or top-dose-only effect, or another doubt; inactive = no such curve, though single readings can be large; an effect the other way counts as inactive or inconclusive.

SMILES	A549 tox-1	miR-21 act	Mito fusion yeast	Nrf2 ARE act	Nrf2 block	FLuc enzyme inh	A549 tox-2	ARE-Fluc inh
CC(C)N=C(N)N=C(N)Nc1ccc(Cl)cc1	-4%	.	-4%	7%	1%	.	.	.
C[C@H]1C[C@H]2[C@@H]3CCC4=CC(=O)C=C[C@]4(C)[C@@]3(Cl)[C@@H](O)C[C@]2(C)[C@@]1(O)C(=O)CO	-23%	-31%	2%	1%	0.015µM*	3%	-10%	0.015µM*
O=C(NCc1ccco1)c1ccc2c(c1)N(Cc1ccc(Cl)cc1)C(=O)c1ccccc1S2=O (stereo unspecified)	-11%	11%	.	5%	-28%	.	.	.
CCn1c(SCC(=O)Nc2cccc(OC)c2)nc2ccccc2c1=O	-10%	1%	3%	6%	8.2µM*	-4%	0%	38%
Cc1ccc(C)c(NC(=S)NCCSc2ccc(Cl)cc2)c1	?	-3%	0%	-1%	-14%	.	.	.
COc1ccccc1N1CCN(C(=O)c2cc3c(s2)-c2ccccc2OC3)CC1	-2%	0%	6%	0%	-12%	.	.	.
CCCCN(CCCN)c1ccc(Br)cn1	4%	.	.	.	3%	.	.	.
Cc1nc(C)c(-c2ccc(SCC(=O)Nc3ccc(Cl)c(Cl)c3)nn2)s1	-10%	14%	.	1%	.	.	.	.
Cc1ccc(C(=O)Oc2ccccc2N2C(=O)C3CCCCC3C2=O)cc1 (stereo unspecified)	8%	-21%	6%	-2%	1.3µM*	-2%	0%	3.3µM*
COc1ccc(-c2nc(CSCC(=O)N3CCN(c4ccccc4)CC3)c(C)o2)cc1	?	?	.	-1%	2.6µM*	-17%	-22%	?
CC12C=CC(=O)C=C1CCC1C3CCC(O)(C(=O)CO)C3(C)CC(O)C12F (stereo unspecified)	-5%	.	.	2%	0.01µM*	4%	-8%	0.01µM*
CC(=O)OCC(=O)C1(O)CCC2C3CCC4=CC(=O)CCC4(C)C3(F)C(O)CC21C (stereo unspecified)	-11%	.	.	0%	0.037µM*	3%	-5%	0.021µM*
CN(CCc1ccccc1)C(=O)c1ccc(NC(=O)Cc2ccc(NC(=O)C3CCCN(C(=O)CCc4ccccc4)C3)cc2)cc1 (stereo unspecified)	-11%	.	.	0%	1.3µM*	-3%	-9%	4.1µM*
CS(=O)(=O)Nc1ccc(C2=NN(C(=O)c3ccccc3)C(c3cccs3)C2)cc1 (stereo unspecified)	-11%	-7%	21%	3%	?	.	.	.
Cc1ccccc1S(=O)(=O)Cc1ccc(C(=O)NCc2ccccc2Cl)o1	-9%	-3%	.	0%	-10%	.	.	.
CCN(c1ccc(C)cc1C)S(=O)(=O)c1nnc(NC(=O)c2ccc(F)cc2)s1	-2%	-8%	.	0%	-15%	.	.	.
CC(=O)OCC(=O)C1(O)CCC2C3CCC4=CC(=O)CCC4(C)C3(Cl)C(O)CC21C (stereo unspecified)	-2%	.	.	1%	1.2µM*	0%	-12%	0.52µM*
CCS(=O)(=O)c1ccccc1C(=O)Nc1ccc(-c2nc3ccccc3s2)cc1	-5%	2%	.	11%	.	.	.	.
Cc1ccc(C2C3=C(CC(C)(C)CC3=O)N=C3c4ccccc4C(=O)C32)cc1 (stereo unspecified)	?	19%	13%	0%	?	.	.	.
CCOC(=O)c1cc(-c2ccc(C)cc2)n(CCC(=O)NCc2ccccc2)c1C	-21%	-2%	.	0%	8.2µM*	1%	-15%	-23%
O=C(NCCc1ccc(F)cc1)c1ccc(Cl)c(S(=O)(=O)N2CCOCC2)c1	-9%	.	0%	0%	8.2µM*	-12%	-8%	?
Cc1csc(C)[n+]1CCC1CCCCC1	.	.	.	.	.	4%	-8%	15µM*
CCOC(=O)c1ccc(N2C(=O)c3[nH]nc(-c4ccccc4)c3C2c2cccs2)cc1 (stereo unspecified)	?	-2%	.	-3%	?	.	.	.
CCC(=O)[C@@]1(C)[C@H](C)C[C@H]2[C@@H]3CCC4=CC(=O)C=C[C@]4(C)[C@H]3[C@@H](O)C[C@@]21C	-9%	.	0%	-1%	0.016µM*	3%	-9%	0.018µM*
O=C(Nc1ccc([N+](=O)[O-])cc1Cl)c1cc(Br)ccc1O	-6%	.	.	.	?	.	.	.
SMILES	A549 tox-1	miR-21 act	Mito fusion yeast	Nrf2 ARE act	Nrf2 block	FLuc enzyme inh	A549 tox-2	ARE-Fluc inh
O=C(NCc1nnc(-c2cc3ccccc3[nH]2)o1)c1ccccc1	-2%	.	.	.	8%	.	.	.
CCN(CC)S(=O)(=O)c1ccc(C)c(NC(=S)N2CCN(Cc3ccc4c(c3)OCO4)CC2)c1	-14%	25%	5%	0%	6.5µM*	-1%	1%	10µM*
CCC(=O)Nc1ccc(-c2nnc3c4ccccc4c(C)nn23)cc1	-6%	-3%	.	5%	-19%	.	.	.
COc1ccc2c(C(=O)NCc3ccc4c(c3)OCO4)c(-c3ccc(S(C)(=O)=O)cc3)sc2c1	?	.	.	0%	7.3µM*	-2%	?	16µM*
O=S(=O)(NCc1nc2cccnc2n1Cc1ccc(F)cc1)c1ccc2c(c1)CCCC2	-1%	6%	.	-1%	.	.	.	.
COc1cc(C2CC(=O)c3c([nH]c(C(=O)OC4CCCC4)c3C)C2)cc(OC)c1OC (stereo unspecified)	?	?	.	-2%	5.8µM*	-15%	?	12µM*
COc1ccc(CNC(=O)c2ccc(Cl)c(S(=O)(=O)N3CCOCC3)c2)cc1OC	?	.	0%	-1%	1.3µM*	0%	5%	.
COc1ccc(C2Nc3ccccc3C(=O)N2CCc2ccc(Cl)cc2Cl)cc1COc1ccc(NC(C)=O)cc1 (stereo unspecified)	6%	.	.	.	-16%	.	.	.
